PubChem BioAssay AID1211 (NMMLSC, 2008)
Activity calls are given as the source filed them. The rule behind the calls is not given here.

Target: Estrogen receptor (Homo sapiens) (UniProt P03372)
Test: displacement of fluorescent estrogen from ERalpha – cell-based, Cos7 ERalpha-GFP, flow cytometry, primary screen (AID 1211);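 note: 0% = DMSO vehicle wells and 100% = no E2-Alexa633 signal left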
Details: fluorescent ligand competition, stronger effect = higher value

Sequence of Estrogen receptor (Homo sapiens) (P03372 whole entry, looked up): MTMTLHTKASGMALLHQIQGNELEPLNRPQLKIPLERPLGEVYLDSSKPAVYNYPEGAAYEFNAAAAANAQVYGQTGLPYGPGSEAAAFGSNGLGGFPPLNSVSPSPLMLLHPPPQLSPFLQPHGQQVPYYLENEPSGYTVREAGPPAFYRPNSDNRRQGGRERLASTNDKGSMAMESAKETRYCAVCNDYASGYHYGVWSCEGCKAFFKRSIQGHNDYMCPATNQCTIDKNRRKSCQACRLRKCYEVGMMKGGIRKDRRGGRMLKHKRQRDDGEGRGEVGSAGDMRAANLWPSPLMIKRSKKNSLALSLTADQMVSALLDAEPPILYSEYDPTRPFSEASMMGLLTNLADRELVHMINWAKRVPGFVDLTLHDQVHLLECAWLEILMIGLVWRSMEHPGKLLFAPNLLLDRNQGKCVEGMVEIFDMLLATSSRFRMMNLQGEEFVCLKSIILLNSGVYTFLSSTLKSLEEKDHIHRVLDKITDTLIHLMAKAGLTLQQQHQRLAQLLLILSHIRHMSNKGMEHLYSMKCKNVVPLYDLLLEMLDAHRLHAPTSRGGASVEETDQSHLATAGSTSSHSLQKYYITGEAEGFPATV

| SMILES | inhibition of ligand binding (at 10 µM) | inhibition of ligand binding (binding inhibition, at 0.1 µM) [%] |
| --- | --- | --- |
| O=C(Nc1ccccc1N1CCOCC1)c1cc(-c2ccco2)nc2ccccc12 | 15% (inactive) | 22 |
| Cc1cc(C)n2nc(SCc3cc(=O)oc4cc(O)ccc34)nc2n1 | 49% (inactive) | 5 |
| CC(C)c1ccc2c(c1)[C@H]1OCC[C@H]1[C@@H](c1cccs1)N2 | 0% (inactive) | 20 |
| Cc1nc2ccc(C(=O)O)cc2[nH]1 | 55% (inactive) | 52 |
| CCSc1nnc(NC(=O)C2Cc3ccccc3CN2C(=O)c2ccco2)s1 (centres undefined) | 26% (inactive) | 44 |
| Cc1nn(-c2ccccc2)c(/N=C/c2ccc(O)cc2)c1-c1ccccc1 | 77% (active) | 50 |
| CN1C(=O)CSc2ccc(NC(=O)N3CCC(N4CCCCC4)CC3)cc21 | 57% (inactive) | 1 |
| COc1cc(NC(=O)c2cccs2)c(C(=O)OCC(=O)NCc2ccco2)cc1OC | 22% (inactive) | 20 |
| Cc1cc(N)ccc1N=Nc1c(C)n(C)n(-c2ccccc2)c1=O | 44% (inactive) | 3 |
| COc1ccc2c(c1)C1C=CCC1C(c1cc3c(cc1Br)OCO3)N2 (centres undefined) | 0% (inactive) | 10 |
| Cc1ccc(NC(=O)CSc2nc3ccccc3c3nc4ccccc4n23)cc1 | 60% (inactive) | 27 |
| CCn1c2ccccc2c2cc(NC(=O)CSc3nnc(-c4ccc(OC)cc4)n3N)ccc21 | 53% (inactive) | 17 |
| C/C(N)=C(/C#N)C(=O)CSc1nnc(Nc2cccc(C)c2C)s1 | 32% (inactive) | 16 |
| O=S(=O)(c1cccc(-c2cn3cccnc3n2)c1)N1CCCCCC1 | 25% (inactive) | 48 |
| O=C(c1cc2ncc(Br)cn2n1)N1CCOCC1 | 54% (inactive) | 25 |
| COc1ccc(N=Cc2sc(O)c3ccccc23)cc1 | 37% (inactive) | 36 |
| O=C(Cc1cn2ccsc2n1)OCc1nc2ccccc2s1 | 26% (inactive) | 18 |
| CCOC(=O)N1CCN(S(=O)(=O)c2ccc(C(=O)Nc3nc4ccc(F)cc4s3)cc2)CC1 | 34% (inactive) | 11 |
| COc1cc(C(Nc2ccccn2)c2ccc3ccc(C)nc3c2O)cc(OC)c1O (centres undefined) | 54% (inactive) | 16 |
| COC(=O)c1c(NC(=O)Cc2cccs2)sc2c1CCCC2 | 57% (active) | 70 |
| O=C(Nc1ccc2c(c1)nc1n2CCSC1)c1ccco1 | 20% (inactive) | 42 |

| SMILES | inhibition of ligand binding (at 10 µM) | inhibition of ligand binding (binding inhibition, at 0.1 µM) [%] |
| --- | --- | --- |
| Nc1ccc2nc(-c3ccc(Cl)cc3)[nH]c2c1 | 41% (inactive) | 30 |
| O=C(O)c1ccc(Cl)c2c1C1C=CCC1C(c1ccccn1)N2 (centres undefined) | 43% (inactive) | 10 |
| O=S(=O)(/N=C(/Sc1ccccc1)c1ccccc1)c1ccccc1 | 0% (inactive) | 24 |
| COCCNC(=O)c1c(N)n(/N=C/c2cccs2)c2nc3ccccc3nc12 | 41% (inactive) | 6 |
| Nc1ccc2oc(-c3ccc4nc[nH]c4c3)nc2c1 | 31% (inactive) | 55 |
| Cc1oc(-c2ccc(Cl)cc2)cc1-c1nn2c(-c3ccoc3C)nnc2s1 | 68% (active) | 34 |
| Cc1ccc(C(=O)Nc2nc(-c3cccnc3)cs2)o1 | 29% (inactive) | 20 |
| Cc1ccc(N=Cc2ccc(O)cc2O)cc1F | 29% (inactive) | 2 |
| C/C(N)=C(/C#N)C(=O)CSc1nnc(-c2ccc(OC(F)F)cc2)o1 | 20% (inactive) | 24 |
| O=C(c1cc2ncc(Br)cn2n1)N1CCN(C(=O)c2ccco2)CC1 | 2% (inactive) | 15 |
| Nc1c(Cl)cc(Cl)cc1C(=O)OCC(=O)NC1CC1 | 52% (inactive) | 13 |
| O=C(O)c1ccc2c(c1)-c1nc3ccccc3n1C2=O | 32% (inactive) | 5 |
| Cc1c(Cl)cccc1NS(=O)(=O)c1ccc2c(c1)C1C=CCC1C(c1ccc(C(=O)O)cc1)N2 (centres undefined) | 55% (inactive) | 1 |
| CCC1=NN2C(=N)/C(=C\c3ccc(SCc4ccco4)o3)C(=O)N=C2S1 | 22% (inactive) | 10 |
| COc1nnc(-c2ccc(C(=O)N3C[C@@H]4C[C@H](C3)c3cccc(=O)n3C4)cc2)c2ccccc12 | 1% (inactive) | 6 |
| COc1ccc(NC(=O)c2ccco2)cc1N | 2% (inactive) | 3 |
| COc1ccccc1NC(=O)c1ccccc1NC(=O)c1cc(Cl)ccc1NC(=O)c1ccco1 | 32% (inactive) | 3 |
| COc1ccc(N2Cc3cccc(C(=O)N4CCN(C(=O)c5ccco5)CC4)c3C2=O)cc1 | 20% (inactive) | 38 |
| O=C(O)C1Nc2c(C(=O)N3CCOCC3)cccc2C2C=CCC12 (centres undefined) | 28% (inactive) | 15 |
| O=C(CSc1nnc(SCC(=O)c2ccco2)s1)c1ccco1 | 14% (inactive) | 28 |
| Oc1ccc(N=Cc2ccc(O)c(O)c2)cc1 | 0% (inactive) | 41 |
